Where “and” joins values, the source holds several entries; their conditions need not be identical. Equal entries are not always repeated. About 2,000 (36%) of roughly 5,500 compounds were called active. Roughly 18% stayed inconclusive and do not appear here. No stated cut-off is given here; in the data, active means normalized growth mostly below about 0.91 (no sharp cut-off); inconclusive means no clear call, values can overlap the other calls; inactive means mostly above about 0.92. Some of the results follow.
Assay: chemical genetic growth profiling, strain panel (AID 1159580);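 further: tested at 20 µM; growth read once vehicle control cultures reached saturation at 30 °C; 1 = growth at the plate median or of vehicle wells; lower values mean less growth of the strain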
Conditions: S. cerevisiae deletion strains, growth OD
[1] = locus YAL013W, strain DEP1, active compounds read low
[2] = locus YBR229C, strain ROT2, active compounds read low
[3] = locus YDL101C, strain DUN1, active compounds read low
[4] = locus YDL134C, strain PPH21, active compounds read low
[5] = locus YDR150W, strain NUM1, active compounds read low
[6] = locus YEL061C, strain CIN8, active compounds read low
[7] = locus YHR030C, strain SLT2, active compounds read low
[8] = locus YJL187C, strain SWE1, active compounds read low
[9] = locus YJR043C, strain POL32, active compounds read low
[10] = locus YJR075W, strain HOC1, active compounds read low
[11] = locus YKL190W, strain CNB1, active compounds read low
[12] = locus YLR039C, strain RIC1, active compounds read low
[13] = locus YLR262C, strain YPT6, active compounds read low
[14] = locus YMR263W, strain SAP30, active compounds read low
[15] = locus YMR307W, strain GAS1, active compounds read low
[16] = locus YNL322C, strain KRE1, active compounds read low
[17] = locus YPL055C, strain LGE1, active compounds read low
[18] = locus YPL241C, strain CIN2, active compounds read low
[19] = locus YGR078C, strain PAC10, active compounds read low
[20] = locus YHR087W, strain rtc3, active compounds read low
[21] = locus YLR058C, strain SHM2 (second series), active compounds read low
[22] = locus YLR085C, strain ARP6, active compounds read low
[23] = locus YML094W, strain GIM5, active compounds read low
[24] = locus YMR219W, strain ESC1, active compounds read low
[25] = locus YNL153C, strain GIM3, active compounds read low
[26] = locus YNL298W, strain CLA4 (second series), active compounds read low
[27] = locus YNR030W, strain Alg12, active compounds read low
[28] = locus YOL006C, strain TOP1, active compounds read low
[29] = locus YPR135W, strain CTF4, active compounds read low

Measured: normalized growth

Cc1cc(O)cc(=O)o1
inactive: [1] 0.999 | locus YAL021C, strain ccr4, active compounds read low 0.991 | locus YAL026C, strain drs2, active compounds read low 0.998 | locus YAL030W, strain snc1, active compounds read low 0.993 | locus YBL061C, strain skt5, active compounds read low 1 | locus YBR009C, strain hhf1, active compounds read low 0.997 | locus YBR021W, strain FUR4, active compounds read low 0.985 | locus YBR023C, strain chs3, active compounds read low 1.01 | locus YBR171W, strain sec66, active compounds read low 0.988 | [2] 0.992 | locus YBR231C, strain swc5, active compounds read low 1.02 | locus YBR279W, strain paf1, active compounds read low 1 | locus YCL011C, strain gbp2, active compounds read low 0.991 | locus YCL016C, strain dcc1, active compounds read low 0.991 | locus YCL029C, strain bik1, active compounds read low 0.974 | locus YCL069W, strain vba3, active compounds read low 1.01 | locus YCR088W, strain abp1, active compounds read low 0.991 | locus YDL005C, strain med2, active compounds read low 1.01 | locus YDL035C, strain GPR1, active compounds read low 1.02 | locus YDL040C, strain nat1, active compounds read low 1 | locus YDL074C, strain BRE1, active compounds read low 1.01 | [3] 0.988 | [4] 1.03 | locus YDL185W, strain tfp1, active compounds read low 0.971 | locus YDL192W, strain arf1, active compounds read low 0.994 | locus YDR001C, strain nth1, active compounds read low 0.989 | locus YDR069C, strain doa4, active compounds read low 1.03 | locus YDR101C, strain arx1, active compounds read low 0.971 | locus YDR137W, strain rgp1, active compounds read low 0.998 | [5] 1.01 | locus YDR159W, strain sac3, active compounds read low 1.02 | locus YDR162C, strain NBP2, active compounds read low 1.02 | locus YDR195W, strain ref2 0.979 | locus YDR297W, strain sur2, active compounds read low 1.02 | locus YDR318W, strain mcm21, active compounds read low 1.02 | locus YDR334W, strain swr1, active compounds read low 0.989 | locus YDR335W, strain msn5, active compounds read low 1 | locus YDR388W, active compounds read low 0.992 | locus YDR392W, strain spt3, active compounds read low 1.03 | locus YDR502C, strain sam2, active compounds read low 1 | locus YEL003W, strain gim4, active compounds read low 0.992 | locus YEL037C, strain rad23, active compounds read low 0.994 | locus YEL061C, strain CIN8 (second series), active compounds read low 0.992 | [6] 1 | locus YER015W, strain faa2, active compounds read low 1.01 | locus YER016W, strain bim1, active compounds read low 0.994 | locus YER110C, active compounds read low 0.986 | locus YER111C, strain swi4, active compounds read low 1.01 | locus YER155C, strain BEM2 (second series), active compounds read low 1.04 | locus YER155C, strain BEM2, active compounds read low 0.982 | locus YER167W, strain BCK2, active compounds read low 0.99 | locus YFR010W, strain ubp6, active compounds read low 0.982 | locus YGL078C, strain dbp3, active compounds read low 0.981 | locus YGL086W, strain mad1, active compounds read low 0.969 | locus YGL167C, strain pmr1, active compounds read low 0.983 | locus YGL173C, strain kem1, active compounds read low 1.02 | locus YGL227W, strain vid30, active compounds read low 1.01 | locus YGL240W, strain doc1, active compounds read low 1.03 | locus YGL248W, strain PDE1, active compounds read low 0.997 | locus YGL253W, strain hxk2, active compounds read low 0.997 | locus YGR135W, strain pre9, active compounds read low 1.03 | locus YGR252W, strain gcn5, active compounds read low 1.09 | locus YHR013C, strain ard1, active compounds read low 0.998 | locus YHR027C, strain rpn1, active compounds read low 0.989 | [7] 0.992 and 0.959 | locus YHR079C, strain IRE1 (second series), active compounds read low 0.992 | locus YHR079C, strain IRE1, active compounds read low 0.969 | locus YHR094C, strain hxt1, active compounds read low 0.986 | locus YHR129C, strain ARP1, active compounds read low 1 | locus YHR142W, strain chs7, active compounds read low 0.987 | locus YHR200W, strain rpn10, active compounds read low 0.993 | locus YIL066C, strain RNR3, active compounds read low 0.988 | locus YIL073C, strain SPO22, active compounds read low 0.993 | locus YIL125W, strain kgd1, active compounds read low 0.984 | locus YIR030C, strain dcg1, active compounds read low 0.99 | locus YJL092W, strain hpr5, active compounds read low 0.987 | locus YJL095W, strain BCK1 (second series), active compounds read low 1 | locus YJL095W, strain BCK1, active compounds read low 1.01 and 0.959 | locus YJL115W, strain asf1, active compounds read low 0.969 | locus YJL129C, strain trk1, active compounds read low 1 | locus YJL134W, strain LCB3, active compounds read low 0.994 | locus YJL154C, strain vps35, active compounds read low 0.989 | locus YJL164C, strain tpk1, active compounds read low 0.996 | locus YJL166W, strain qcr8, active compounds read low 1.03 | locus YJL168C, strain set2, active compounds read low 0.992 | locus YJL187C, strain SWE1 (second series), active compounds read low 0.992 | [8] 1.01 | [9] 1.01 | locus YJR066W, strain TOR1, active compounds read low 0.921 | [10] 0.998 | locus YKL009W, strain mrt4, active compounds read low 0.961 | locus YKL068W, active compounds read low 0.989 | locus YKL085W, strain MDH1 (second series), active compounds read low 0.984 | locus YKL085W, strain MDH1, active compounds read low 0.984 | locus YKL160W, strain elf1, active compounds read low 0.994 | [11] 1.01 | locus YKR001C, strain vps1, active compounds read low 0.983 | locus YKR026C, strain gcn3, active compounds read low 0.993 | locus YKR091W, strain srl3, active compounds read low 0.983 | locus YLL001W, strain dnm1, active compounds read low 0.995 | locus YLL026W, active compounds read low 1.01 | locus YLL041C, strain sdh2, active compounds read low 0.985 | locus YLR027C, strain aat2, active compounds read low 1.01 | [12] 1.02 | locus YLR058C, strain SHM2, active compounds read low 1 | locus YLR102C, strain apc9, active compounds read low 0.991 | locus YLR113W, strain HOG1, active compounds read low 0.951 | locus YLR221C, strain rsa3, active compounds read low 1.03 | locus YLR258W, strain gsy2, active compounds read low 1.02 | locus YLR262C, strain YPT6 (second series), active compounds read low 0.995 | [13] 1.04 | locus YLR268W, strain sec22, active compounds read low 0.965 | locus YLR320W, strain mms22, active compounds read low 1.05 | locus YLR330W, strain CHS5, active compounds read low 0.99 | locus YLR342W, strain FKS1 (second series), active compounds read low 1 | locus YLR342W, strain FKS1, active compounds read low 1.01 | locus YLR357W, strain rsc2, active compounds read low 0.973 | locus YLR370C, strain arc18, active compounds read low 1.01 | locus YLR371W, strain rom2, active compounds read low 0.974 | locus YLR384C, strain iki3, active compounds read low 1 | locus YLR418C, strain cdc73, active compounds read low 1.01 | locus YML016C, strain PPZ1, active compounds read low 0.985 | locus YML032C, strain rad52, active compounds read low 1.02 | locus YML120C, strain ndi1, active compounds read low 0.994 | locus YML124C, strain tub3, active compounds read low 0.994 | locus YMR058W, strain fet3, active compounds read low 0.987 | locus YMR078C, strain ctf18, active compounds read low 0.991 | locus YMR125W, strain sto1, active compounds read low 0.955 | locus YMR129W, active compounds read low 0.996 | locus YMR205C, strain PFK2, active compounds read low 1.01 | locus YMR223W, strain ubp8, active compounds read low 0.999 | locus YMR231W, strain pep5, active compounds read low 1.01 | [14] 1.01 | [15] 1.01 | locus YNL067W, strain RPL9B, active compounds read low 1.01 | locus YNL071W, strain lat1, active compounds read low 1 | locus YNL183C, strain NPR1, active compounds read low 0.898 | locus YNL209W, strain ssb2, active compounds read low 0.995 | locus YNL233W, strain BNI4, active compounds read low 0.997 | locus YNL248C, strain rpa49, active compounds read low 0.99 | locus YNL250W, strain rad50, active compounds read low 0.991 | locus YNL271C, strain bni1, active compounds read low 0.976 | locus YNL298W, strain CLA4, active compounds read low 0.988 | locus YNL307C, strain MCK1, active compounds read low 0.977 | locus YNL322C, strain KRE1 (second series), active compounds read low 0.99 | [16] 0.997 | locus YNR049C, strain mso1, active compounds read low 0.984 | locus YNR052C, strain pop2, active compounds read low 0.988 | locus YOL012C, strain htz1 0.84 | locus YOL147C, strain pex11, active compounds read low 0.993 | locus YOR001W, strain rrp6, active compounds read low 1.01 | locus YOR061W, strain CKA2, active compounds read low 0.991 | locus YOR069W, strain VPS5, active compounds read low 0.992 | locus YOR070C, strain gyp1, active compounds read low 1.01 | locus YOR080W, strain dia2, active compounds read low 0.997 | locus YOR083W, strain WHI5, active compounds read low 0.999 | locus YOR106W, strain vam3, active compounds read low 0.999 | locus YOR136W, strain idh2, active compounds read low 0.971 | locus YOR144C, strain elg1, active compounds read low 0.989 | locus YOR184W, strain ser1, active compounds read low 0.992 | locus YOR231W, strain MKK1, active compounds read low 0.965 | locus YOR265W, strain rbl2, active compounds read low 1.01 | locus YOR270C, strain vph1, active compounds read low 1.02 | locus YOR290C, strain snf2, active compounds read low 0.974 | locus YOR316C, strain cot1, active compounds read low 0.986 | locus YPL051W, strain arl3, active compounds read low 0.999 | [17] 1.01 | locus YPL078C, strain atp4, active compounds read low 0.994 | locus YPL106C, strain sse1, active compounds read low 1.01 | locus YPL240C, strain hsp82, active compounds read low 0.99 | [18] 1.01 | locus YPL256C, strain CLN2, active compounds read low 0.948 | locus YPR119W, strain clb2, active compounds read low 0.99 | locus YPR141C, strain kar3, active compounds read low 0.984 | locus YPR163C, strain tif3, active compounds read low 0.992 | locus YPR167C, strain met16, active compounds read low 0.996 | strain wtn01, active compounds read low 0.93

Cc1cc(C2=CSC3=NCCN23)ccc1Cl
inactive: [1] 0.99 | [2] 1.01 | [3] 0.974 | [4] 0.989 | [5] 0.974 | [6] 1 | [19] 0.989 | [7] 0.872 | [20] 1.01 | [8] 1 | [9] 0.999 | [10] 0.982 | [12] 1.02 | [21] 0.996 | [22] 0.933 | [13] 1.03 | [23] 0.99 | [24] 0.987 | [14] 0.998 | [25] 0.992 | [26] 0.946 | [16] 0.989 | [27] 0.994 | [28] 0.752 | [17] 1.02 | [18] 0.975 | [29] 0.709

Cc1cc(OCOc2ccc(Cl)c(C)c2)ccc1Cl
inactive: [1] 0.984 | [2] 0.988 | locus YCL061C, strain MRC1, active compounds read low 1.03 | [3] 1.05 | [4] 0.995 | [5] 0.997 | [6] 0.992 | [19] 1.01 | locus YGR229C, strain SMI1, active compounds read low 0.999 | [7] 0.814 | [20] 0.955 | [9] 1.03 | [10] 1.02 | [11] 0.966 | [12] 1.11 | [21] 0.989 | [22] 0.973 | [13] 0.99 | [23] 0.982 | [24] 0.991 | [14] 0.927 | [15] 0.834 | [25] 1.01 | [26] 1.04 | [16] 0.982 | [27] 0.97 | [28] 0.916 | [17] 0.975 | [18] 1 | [29] 0.999
